Measurements from ChEMBL document CHEMBL1961873, “Compounds: GSK PKIS; Assays: Nanosyn kinase panel” (2012).

Experiments:
[1] = target: Tyrosine-protein kinase CSK (Homo sapiens) (UniProt P41240); settings: at 1 µM;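 further: each value is an averaged inhibition reading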
[2] = target: T1, Discoidin domain-containing receptor 2 (Homo sapiens) (UniProt Q16832); settings: at 0.1 µM
T1 sequence (whole entry): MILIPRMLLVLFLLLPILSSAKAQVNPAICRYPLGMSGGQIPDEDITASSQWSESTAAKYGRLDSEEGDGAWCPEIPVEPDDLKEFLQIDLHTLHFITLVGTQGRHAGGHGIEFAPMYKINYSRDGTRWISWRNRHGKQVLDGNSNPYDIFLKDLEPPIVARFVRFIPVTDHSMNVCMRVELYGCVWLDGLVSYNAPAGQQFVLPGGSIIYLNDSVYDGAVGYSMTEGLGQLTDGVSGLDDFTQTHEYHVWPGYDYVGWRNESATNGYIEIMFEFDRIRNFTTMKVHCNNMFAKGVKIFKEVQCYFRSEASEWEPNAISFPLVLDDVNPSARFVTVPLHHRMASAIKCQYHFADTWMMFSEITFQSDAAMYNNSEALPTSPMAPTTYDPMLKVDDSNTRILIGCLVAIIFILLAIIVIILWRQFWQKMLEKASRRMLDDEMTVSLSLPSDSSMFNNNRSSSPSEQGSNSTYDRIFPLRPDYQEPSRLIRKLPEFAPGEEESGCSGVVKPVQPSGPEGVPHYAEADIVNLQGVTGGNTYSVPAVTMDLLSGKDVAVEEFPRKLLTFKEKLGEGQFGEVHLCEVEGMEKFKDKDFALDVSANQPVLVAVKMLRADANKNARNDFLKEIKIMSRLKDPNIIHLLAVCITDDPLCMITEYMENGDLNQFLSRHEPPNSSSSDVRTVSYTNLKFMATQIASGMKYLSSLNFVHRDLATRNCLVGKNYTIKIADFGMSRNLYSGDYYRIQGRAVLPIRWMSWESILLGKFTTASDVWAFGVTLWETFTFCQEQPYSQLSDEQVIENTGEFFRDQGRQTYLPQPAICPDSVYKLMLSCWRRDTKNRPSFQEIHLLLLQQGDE

[3] = target: T1, Discoidin domain-containing receptor 2 (Homo sapiens); settings: at 1 µM
[4] = target: Epidermal growth factor receptor (Homo sapiens) (UniProt P00533); settings: at 0.1 µM
[5] = target: Epidermal growth factor receptor (Homo sapiens) (UniProt P00533); settings: at 1 µM
[6] = test system: Epidermal growth factor receptor (Homo sapiens), P00533 [L858R]; settings: at 0.1 µM
[7] = test system: Epidermal growth factor receptor (Homo sapiens), P00533 [L858R]; settings: at 1 µM
[8] = test system: Epidermal growth factor receptor (Homo sapiens), P00533 [L861Q]; settings: at 0.1 µM
[9] = test system: Epidermal growth factor receptor (Homo sapiens), P00533 [L861Q]; settings: at 1 µM
[10] = test system: Epidermal growth factor receptor (Homo sapiens), P00533 [T790M]; settings: at 0.1 µM
[11] = test system: Epidermal growth factor receptor (Homo sapiens), P00533 [T790M]; settings: at 1 µM
[12] = test system: Epidermal growth factor receptor (Homo sapiens), P00533 [L858R,T790M]; settings: at 0.1 µM
[13] = test system: Epidermal growth factor receptor (Homo sapiens), P00533 [L858R,T790M]; settings: at 1 µM
[14] = target: Ephrin type-A receptor 2 (Homo sapiens) (UniProt P29317); settings: at 0.1 µM
[15] = target: Ephrin type-A receptor 2 (Homo sapiens) (UniProt P29317); settings: at 1 µM
[16] = target: T2, Ephrin type-A receptor 3 (Homo sapiens) (UniProt P29320); settings: at 0.1 µM
T2 sequence (whole entry): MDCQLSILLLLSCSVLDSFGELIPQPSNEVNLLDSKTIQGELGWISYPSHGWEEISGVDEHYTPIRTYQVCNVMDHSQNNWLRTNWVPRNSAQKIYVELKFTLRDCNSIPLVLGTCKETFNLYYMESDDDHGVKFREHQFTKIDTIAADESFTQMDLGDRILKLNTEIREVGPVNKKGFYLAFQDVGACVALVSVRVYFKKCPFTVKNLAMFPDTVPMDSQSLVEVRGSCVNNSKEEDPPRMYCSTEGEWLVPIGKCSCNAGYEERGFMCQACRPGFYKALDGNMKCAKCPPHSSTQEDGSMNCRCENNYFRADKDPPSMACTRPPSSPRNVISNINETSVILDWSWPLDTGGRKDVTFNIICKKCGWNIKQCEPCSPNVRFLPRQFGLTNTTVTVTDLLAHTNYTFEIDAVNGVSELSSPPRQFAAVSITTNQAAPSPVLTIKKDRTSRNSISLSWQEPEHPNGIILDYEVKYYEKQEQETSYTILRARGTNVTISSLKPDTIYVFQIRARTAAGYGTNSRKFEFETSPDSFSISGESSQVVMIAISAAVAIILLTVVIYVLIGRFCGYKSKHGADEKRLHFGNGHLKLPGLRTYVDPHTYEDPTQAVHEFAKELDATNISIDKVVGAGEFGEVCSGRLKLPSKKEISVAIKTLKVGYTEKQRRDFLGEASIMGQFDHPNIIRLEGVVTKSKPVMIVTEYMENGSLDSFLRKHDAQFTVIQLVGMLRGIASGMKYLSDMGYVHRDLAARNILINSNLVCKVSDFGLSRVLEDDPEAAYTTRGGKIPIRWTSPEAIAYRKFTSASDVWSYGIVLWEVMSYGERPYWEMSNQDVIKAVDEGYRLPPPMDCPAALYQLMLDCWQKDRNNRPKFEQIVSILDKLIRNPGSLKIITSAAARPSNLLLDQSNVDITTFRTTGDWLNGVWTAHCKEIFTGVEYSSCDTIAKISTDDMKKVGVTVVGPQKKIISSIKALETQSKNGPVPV

[17] = target: T2, Ephrin type-A receptor 3 (Homo sapiens); settings: at 1 µM
[18] = target: Ephrin type-A receptor 4 (Homo sapiens) (UniProt P54764); settings: at 0.1 µM
[19] = target: Ephrin type-A receptor 4 (Homo sapiens) (UniProt P54764); settings: at 1 µM
[20] = target: T3, Ephrin type-B receptor 2 (Homo sapiens) (UniProt P29323); settings: at 0.1 µM;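 further: reported as mean inhibition of EPHB2, from the GSK PKIS dataset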
T3 sequence (whole entry): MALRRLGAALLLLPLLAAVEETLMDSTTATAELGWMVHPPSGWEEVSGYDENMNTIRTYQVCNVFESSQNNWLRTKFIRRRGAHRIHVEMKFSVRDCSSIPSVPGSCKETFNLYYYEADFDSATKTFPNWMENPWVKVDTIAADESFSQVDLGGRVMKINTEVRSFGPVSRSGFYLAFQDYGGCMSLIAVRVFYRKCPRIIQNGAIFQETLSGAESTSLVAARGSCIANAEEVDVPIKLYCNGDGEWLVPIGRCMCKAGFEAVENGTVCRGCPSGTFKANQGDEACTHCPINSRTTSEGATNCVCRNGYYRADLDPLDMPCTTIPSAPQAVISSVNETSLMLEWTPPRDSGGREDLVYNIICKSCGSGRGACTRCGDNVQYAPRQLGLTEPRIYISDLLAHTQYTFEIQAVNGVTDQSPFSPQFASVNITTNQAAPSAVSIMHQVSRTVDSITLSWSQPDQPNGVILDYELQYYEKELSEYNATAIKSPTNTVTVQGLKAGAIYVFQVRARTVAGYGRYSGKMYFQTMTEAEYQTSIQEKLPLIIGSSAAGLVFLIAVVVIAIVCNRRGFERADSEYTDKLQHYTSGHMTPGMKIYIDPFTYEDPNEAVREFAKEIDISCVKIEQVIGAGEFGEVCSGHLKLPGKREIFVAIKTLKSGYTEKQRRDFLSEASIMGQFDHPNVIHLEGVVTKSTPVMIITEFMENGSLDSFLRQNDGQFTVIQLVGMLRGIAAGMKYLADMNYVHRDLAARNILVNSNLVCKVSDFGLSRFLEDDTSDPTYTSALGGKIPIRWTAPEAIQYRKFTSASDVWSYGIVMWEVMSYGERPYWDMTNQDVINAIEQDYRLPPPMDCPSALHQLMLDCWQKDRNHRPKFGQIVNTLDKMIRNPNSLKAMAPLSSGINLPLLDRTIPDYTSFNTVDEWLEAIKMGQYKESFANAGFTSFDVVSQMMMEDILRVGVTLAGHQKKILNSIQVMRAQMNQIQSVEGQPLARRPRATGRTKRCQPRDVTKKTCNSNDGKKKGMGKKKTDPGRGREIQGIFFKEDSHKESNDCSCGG

Epidermal growth factor receptor (Homo sapiens), P00533 [L858R], sequence (P00533 whole entry L858R): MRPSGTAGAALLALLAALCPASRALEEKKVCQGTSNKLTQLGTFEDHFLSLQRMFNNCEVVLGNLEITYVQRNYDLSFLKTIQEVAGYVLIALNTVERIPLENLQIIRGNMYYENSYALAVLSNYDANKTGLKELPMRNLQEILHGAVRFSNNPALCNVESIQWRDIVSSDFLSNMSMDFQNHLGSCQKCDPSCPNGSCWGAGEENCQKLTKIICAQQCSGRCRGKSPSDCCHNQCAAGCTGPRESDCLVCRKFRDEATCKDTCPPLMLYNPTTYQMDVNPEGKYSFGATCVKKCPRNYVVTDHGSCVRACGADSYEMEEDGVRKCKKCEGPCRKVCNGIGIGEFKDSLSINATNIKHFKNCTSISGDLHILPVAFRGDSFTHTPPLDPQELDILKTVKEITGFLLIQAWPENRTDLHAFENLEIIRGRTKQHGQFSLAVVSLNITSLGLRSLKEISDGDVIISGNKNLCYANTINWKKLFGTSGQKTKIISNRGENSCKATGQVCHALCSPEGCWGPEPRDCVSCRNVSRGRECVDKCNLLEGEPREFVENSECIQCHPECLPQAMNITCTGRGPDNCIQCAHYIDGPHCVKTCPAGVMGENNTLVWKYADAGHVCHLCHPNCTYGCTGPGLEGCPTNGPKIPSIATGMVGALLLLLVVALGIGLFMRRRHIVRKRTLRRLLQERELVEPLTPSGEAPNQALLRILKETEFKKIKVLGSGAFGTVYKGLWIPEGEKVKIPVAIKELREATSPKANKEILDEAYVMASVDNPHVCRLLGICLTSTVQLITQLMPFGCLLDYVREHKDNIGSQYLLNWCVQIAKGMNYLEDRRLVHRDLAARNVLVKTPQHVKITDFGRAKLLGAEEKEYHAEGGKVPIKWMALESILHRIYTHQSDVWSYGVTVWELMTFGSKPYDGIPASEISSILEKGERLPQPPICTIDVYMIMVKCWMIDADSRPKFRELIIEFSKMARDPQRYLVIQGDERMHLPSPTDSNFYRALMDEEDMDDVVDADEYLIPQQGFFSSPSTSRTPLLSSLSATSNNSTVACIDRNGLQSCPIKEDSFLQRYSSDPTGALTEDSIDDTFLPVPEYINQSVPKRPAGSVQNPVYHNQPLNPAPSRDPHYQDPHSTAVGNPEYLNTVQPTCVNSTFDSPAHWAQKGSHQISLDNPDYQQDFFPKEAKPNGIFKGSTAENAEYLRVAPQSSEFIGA
Epidermal growth factor receptor (Homo sapiens), P00533 [T790M], sequence (P00533 whole entry T790M): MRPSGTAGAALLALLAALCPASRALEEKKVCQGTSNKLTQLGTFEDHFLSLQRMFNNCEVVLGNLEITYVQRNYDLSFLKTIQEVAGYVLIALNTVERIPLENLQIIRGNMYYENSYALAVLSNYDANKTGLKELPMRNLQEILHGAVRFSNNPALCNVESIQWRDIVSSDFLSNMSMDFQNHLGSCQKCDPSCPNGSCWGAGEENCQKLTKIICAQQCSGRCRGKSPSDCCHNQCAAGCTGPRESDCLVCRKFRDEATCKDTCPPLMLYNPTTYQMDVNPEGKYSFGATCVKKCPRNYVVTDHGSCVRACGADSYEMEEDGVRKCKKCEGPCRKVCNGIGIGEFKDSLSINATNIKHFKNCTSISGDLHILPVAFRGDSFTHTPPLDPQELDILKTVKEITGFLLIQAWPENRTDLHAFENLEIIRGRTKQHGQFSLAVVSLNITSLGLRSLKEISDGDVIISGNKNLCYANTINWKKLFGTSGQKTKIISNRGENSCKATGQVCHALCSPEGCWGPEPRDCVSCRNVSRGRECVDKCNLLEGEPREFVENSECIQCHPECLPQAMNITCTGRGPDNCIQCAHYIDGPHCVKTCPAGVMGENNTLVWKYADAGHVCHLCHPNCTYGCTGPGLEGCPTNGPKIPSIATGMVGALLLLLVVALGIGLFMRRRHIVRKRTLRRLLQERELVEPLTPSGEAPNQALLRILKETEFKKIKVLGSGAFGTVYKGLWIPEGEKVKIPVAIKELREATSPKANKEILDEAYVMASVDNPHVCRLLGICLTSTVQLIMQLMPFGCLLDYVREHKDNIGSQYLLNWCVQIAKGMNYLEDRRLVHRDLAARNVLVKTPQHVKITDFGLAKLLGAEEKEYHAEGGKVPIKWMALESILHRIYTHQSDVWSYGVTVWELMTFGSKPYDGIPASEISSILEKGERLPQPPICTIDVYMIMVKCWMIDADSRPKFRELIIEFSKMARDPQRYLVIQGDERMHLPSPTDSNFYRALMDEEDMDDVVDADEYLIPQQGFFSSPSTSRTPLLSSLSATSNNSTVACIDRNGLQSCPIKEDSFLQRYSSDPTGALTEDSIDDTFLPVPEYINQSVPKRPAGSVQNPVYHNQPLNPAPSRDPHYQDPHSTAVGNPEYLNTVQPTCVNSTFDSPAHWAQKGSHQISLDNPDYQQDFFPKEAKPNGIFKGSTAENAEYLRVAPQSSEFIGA
Ephrin type-A receptor 4 (Homo sapiens), sequence (P54764 whole entry): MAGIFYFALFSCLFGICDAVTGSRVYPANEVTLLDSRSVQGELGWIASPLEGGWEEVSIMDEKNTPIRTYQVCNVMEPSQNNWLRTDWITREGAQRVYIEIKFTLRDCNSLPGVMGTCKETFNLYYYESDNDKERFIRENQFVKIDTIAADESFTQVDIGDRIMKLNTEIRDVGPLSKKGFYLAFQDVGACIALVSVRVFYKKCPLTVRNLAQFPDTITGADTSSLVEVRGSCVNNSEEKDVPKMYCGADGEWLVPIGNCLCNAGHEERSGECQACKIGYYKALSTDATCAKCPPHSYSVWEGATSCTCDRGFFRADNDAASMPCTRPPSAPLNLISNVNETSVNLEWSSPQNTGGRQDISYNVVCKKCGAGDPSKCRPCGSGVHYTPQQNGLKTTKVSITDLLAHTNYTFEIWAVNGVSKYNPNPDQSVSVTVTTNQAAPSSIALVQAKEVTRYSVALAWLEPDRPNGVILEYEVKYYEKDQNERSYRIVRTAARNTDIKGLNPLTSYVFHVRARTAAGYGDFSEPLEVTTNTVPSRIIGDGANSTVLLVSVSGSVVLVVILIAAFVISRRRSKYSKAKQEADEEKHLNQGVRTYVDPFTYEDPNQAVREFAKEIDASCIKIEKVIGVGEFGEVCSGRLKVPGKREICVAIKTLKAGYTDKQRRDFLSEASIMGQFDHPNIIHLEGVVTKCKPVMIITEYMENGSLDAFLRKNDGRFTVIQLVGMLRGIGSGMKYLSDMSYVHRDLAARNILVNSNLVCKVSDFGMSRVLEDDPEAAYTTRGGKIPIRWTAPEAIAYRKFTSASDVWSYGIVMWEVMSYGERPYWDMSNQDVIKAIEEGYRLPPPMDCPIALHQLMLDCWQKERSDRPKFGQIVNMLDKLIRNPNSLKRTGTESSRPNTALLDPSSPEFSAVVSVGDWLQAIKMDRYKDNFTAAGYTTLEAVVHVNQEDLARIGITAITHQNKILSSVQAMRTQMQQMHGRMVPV
Tyrosine-protein kinase CSK (Homo sapiens), sequence (P41240 2-450 limits assumed): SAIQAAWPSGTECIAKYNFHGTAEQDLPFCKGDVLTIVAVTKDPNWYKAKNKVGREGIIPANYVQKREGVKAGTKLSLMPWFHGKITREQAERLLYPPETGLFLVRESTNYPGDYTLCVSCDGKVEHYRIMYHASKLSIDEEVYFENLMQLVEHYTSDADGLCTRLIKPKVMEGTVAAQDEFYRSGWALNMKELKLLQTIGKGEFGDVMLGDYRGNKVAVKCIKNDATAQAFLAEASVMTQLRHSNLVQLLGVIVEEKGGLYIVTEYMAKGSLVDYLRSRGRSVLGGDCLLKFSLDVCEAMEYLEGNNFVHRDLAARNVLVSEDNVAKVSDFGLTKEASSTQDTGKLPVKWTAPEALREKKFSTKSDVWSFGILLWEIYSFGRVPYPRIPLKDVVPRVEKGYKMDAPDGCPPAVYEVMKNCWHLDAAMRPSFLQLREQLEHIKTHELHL
Epidermal growth factor receptor (Homo sapiens), P00533 [L858R,T790M], sequence (P00533 whole entry T790M/L858R, looked up): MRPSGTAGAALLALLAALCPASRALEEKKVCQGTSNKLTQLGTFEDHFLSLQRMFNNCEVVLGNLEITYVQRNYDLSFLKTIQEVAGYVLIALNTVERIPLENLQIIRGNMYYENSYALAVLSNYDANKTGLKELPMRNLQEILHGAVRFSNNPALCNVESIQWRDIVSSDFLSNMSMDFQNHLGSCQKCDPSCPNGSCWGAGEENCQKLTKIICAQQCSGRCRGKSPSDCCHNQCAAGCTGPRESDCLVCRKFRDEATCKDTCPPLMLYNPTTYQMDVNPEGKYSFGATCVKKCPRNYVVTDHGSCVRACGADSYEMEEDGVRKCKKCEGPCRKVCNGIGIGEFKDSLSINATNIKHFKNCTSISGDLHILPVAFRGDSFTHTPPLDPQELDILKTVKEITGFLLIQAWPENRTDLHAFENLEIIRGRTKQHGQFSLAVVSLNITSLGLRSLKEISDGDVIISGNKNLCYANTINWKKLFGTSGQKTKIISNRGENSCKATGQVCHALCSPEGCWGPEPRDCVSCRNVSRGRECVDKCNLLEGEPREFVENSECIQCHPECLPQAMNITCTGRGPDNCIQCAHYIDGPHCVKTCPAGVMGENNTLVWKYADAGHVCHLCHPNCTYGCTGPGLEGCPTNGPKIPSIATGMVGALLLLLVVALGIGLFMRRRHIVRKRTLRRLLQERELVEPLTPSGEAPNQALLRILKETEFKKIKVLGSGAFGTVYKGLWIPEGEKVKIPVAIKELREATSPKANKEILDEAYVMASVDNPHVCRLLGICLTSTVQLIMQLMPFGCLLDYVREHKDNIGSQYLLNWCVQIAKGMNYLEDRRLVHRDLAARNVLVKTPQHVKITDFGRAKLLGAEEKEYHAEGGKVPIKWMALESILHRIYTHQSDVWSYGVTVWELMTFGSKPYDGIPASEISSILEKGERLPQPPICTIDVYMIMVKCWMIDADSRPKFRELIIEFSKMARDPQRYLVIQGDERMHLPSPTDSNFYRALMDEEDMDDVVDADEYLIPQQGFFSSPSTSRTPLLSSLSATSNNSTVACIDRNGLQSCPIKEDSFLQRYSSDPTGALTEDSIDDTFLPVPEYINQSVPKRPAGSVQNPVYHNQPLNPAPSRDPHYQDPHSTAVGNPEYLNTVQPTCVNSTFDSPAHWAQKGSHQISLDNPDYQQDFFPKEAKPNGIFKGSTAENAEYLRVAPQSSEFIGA

| Structure (SMILES) | inhibition [1] [%] | inhibition [2] [%] | inhibition [3] [%] | inhibition [4] [%] | inhibition [5] [%] | inhibition [6] [%] | inhibition [7] [%] | inhibition [8] [%] | inhibition [9] [%] | inhibition [10] [%] | inhibition [11] [%] | inhibition [12] [%] | inhibition [13] [%] | inhibition [14] [%] | inhibition [15] [%] | inhibition [16] [%] | inhibition [17] [%] | inhibition [18] [%] | inhibition [19] [%] | inhibition [20] [%] |
| --- | --- | --- | --- | --- | --- | --- | --- | --- | --- | --- | --- | --- | --- | --- | --- | --- | --- | --- | --- | --- |
| Cc1ccc(NC(=O)CC2CC2)cc1-c1ccc(C(=O)NCC2CC2)cc1 | 5.95 | 2.18 | 5.56 | 0.19 | 2.75 | 3.95 | 4.15 | 1.88 | 4.52 | 2.03 | 2.09 | 0.02 | 0.35 | 0.66 | 1.4 | 3.45 | 4.59 | 8.26 | 12.9 | 6.33 |
| NS(=O)(=O)c1ccc(N/N=C2\C(=O)Nc3ccc(Cl)cc32)cc1 | 7.01 | 0.3 | 3.13 | -0.16 | 5.53 | 2.02 | 5.32 | 1.9 | 3.4 | 0.9 | 4.35 | -0.89 | 2.78 | 1.86 | 1.3 | 4.83 | 4.35 | 7.66 | 12.2 | 3.99 |
| Cc1ccc2c(-c3ccnc(Nc4ccc5c(c4)OCCO5)n3)c(-c3ccc(C(F)(F)F)cc3)nn2n1 | 0.48 | -0.19 | 6.25 | -0.94 | 3.45 | 0.63 | 5.71 | -1.17 | 5.26 | -0.63 | 1.14 | 2.01 | 2.06 | 2.03 | 0.72 | 1.81 | 0 | 1.21 | 3.57 | -7.93 |
| CC(C)c1ccc(Nc2nccc(-c3cnn4ncccc34)n2)cc1 | 6.02 | 1.04 | 0.75 | 4.49 | 6.88 | 3.51 | 7.83 | 4.16 | 6.18 | -0.27 | 2.45 | -0.56 | 2.24 | -0.98 | 0.28 | 1.96 | 4.55 | 8.08 | 10.3 | 7.64 |
| NC(=O)c1cccc(Nc2nccc(Nc3cccc(F)c3)n2)c1 | 9.32 | -1.54 | 6.93 | 1.6 | 10.6 | 0.01 | 31.4 | 0.09 | 10.1 | -0.56 | 1.97 | -1.09 | 2.58 | -0.63 | 17.9 | 0.42 | 7.65 | 5.65 | 29.1 | 3.44 |
| NS(=O)(=O)c1ccc(NC=C2C(=O)Nc3ccc4ncsc4c32)cc1 | 3.77 | 1.65 | 6.94 | 0.01 | 0.9 | 3.08 | 5.45 | 2.21 | 0.54 | 2.24 | 2.64 | 3.17 | 9.63 | 2.13 | 7.25 | 5.57 | 12.8 | 11.3 | 33.7 | 4.62 |
